Laboratory results from the supplement of paper PMC10849652.
Of roughly 7,900 targets only a part is listed; those with a hit were picked by preference. About 0.6% of all pairs of compound and target were hits.

Columns and labels:
Experiment in all cases: log2 fold change, soluble protein after heating vs DMSO (PISA); higher = thermal stabilisation; K562 cells, 10 uM, 30 min; active = over 0.2 and 3.5 SD of the protein, either way, in both replicates (recomputed)
[1] = compound: CS(=O)(=O)c1ccc(-c2cnc(N)c(C(=O)Nc3ccccc3)n2)cc1
How it was run: (§1)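 For each measurement, 10 μM compound was applied for 30 min to K562 cells at 2×10^6 cells/mL. Aliquots were heated for 3 min across 48°C-58°C, pooled, and extracted in PBS with 0.5% NP-40 at 4°C; the supernatant after 21,000xg for 90 min was soluble protein. This was quantified by TMTpro 16plex LC-MS/MS with channel sums equalised, and thermal stability was reported relative to control samples from duplicates, on a log2 fold-change scale.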

crizotinib = compound: C[C@@H](Oc1cc(-c2cnn(C3CCNCC3)c2)cnc1N)c1c(Cl)ccc(F)c1Cl [crizotinib]
How it was run: as §1

[2] = compound: C[C@@H]1COCCN1C2=NC(=NC(=C2)C3(CC3)S(=O)(=O)C)C4=C5C=CNC5=CC=C4
How it was run: as §1

[3] = compound: C[C@H](C1=CC=C(C=C1)C(=O)NC2=C3C=CNC3=NC=C2)N
How it was run: as §1

duvelisib = compound: C[C@H](Nc1ncnc2nc[nH]c12)c1cc2cccc(Cl)c2c(=O)n1-c1ccccc1 [duvelisib]
How it was run: as §1

gandotinib = compound: Cc1cc(Nc2cc(CN3CCOCC3)c3nc(C)c(Cc4ccc(Cl)cc4F)n3n2)n[nH]1 [gandotinib]
How it was run: as §1

tozasertib = compound: Cc1cc(Nc2cc(N3CCN(C)CC3)nc(Sc3ccc(NC(=O)C4CC4)cc3)n2)n[nH]1 [tozasertib]
How it was run: as §1

[4] = compound: Cc1cc(SCc2sc(-c3ccc(C(F)(F)F)cc3)nc2C)ccc1OCC(=O)O
How it was run: as §1

doramapimod = compound: Cc1ccc(-n2nc(C(C)(C)C)cc2NC(=O)Nc2ccc(OCCN3CCOCC3)c3ccccc23)cc1 [doramapimod]
How it was run: as §1

ispinesib = compound: Cc1ccc(C(=O)N(CCCN)[C@@H](c2nc3cc(Cl)ccc3c(=O)n2Cc2ccccc2)C(C)C)cc1 [ispinesib]
How it was run: as §1

Measured: log2 fold change

VTI1A (UniProt Q96AJ9)
Chain of UniProt Q96AJ9 (Q96AJ9 whole entry, looked up): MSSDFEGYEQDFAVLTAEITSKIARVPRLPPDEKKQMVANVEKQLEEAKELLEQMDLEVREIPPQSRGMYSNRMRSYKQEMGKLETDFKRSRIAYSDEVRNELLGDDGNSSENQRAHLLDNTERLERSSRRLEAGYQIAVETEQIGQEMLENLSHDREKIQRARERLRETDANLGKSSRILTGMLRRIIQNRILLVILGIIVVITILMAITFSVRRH
inactive: [1] -0.007 | crizotinib -0.072 | [2] 0.038 | [3] -0.022 | duvelisib 0.1 | gandotinib 0.046 | tozasertib 0.038 | [4] -0.019 | doramapimod 0.054 | ispinesib -0.237

USP24 (UniProt Q9UPU5)
active: [2] 0.396
inactive: [1] 0.062 | crizotinib 0.204 | [3] 0.015 | duvelisib 0.219 | gandotinib -0.213 | tozasertib 0.045 | [4] -0.017 | doramapimod -0.041 | ispinesib 0.115

XRCC1 (UniProt P18887)
inactive: [1] 0 | crizotinib 0.093 | [2] 0.087 | [3] 0.049 | duvelisib 0.133 | gandotinib -0.019 | tozasertib -0.235 | [4] -0.132 | doramapimod -0.101 | ispinesib 0.062

TNPO3 (UniProt Q9Y5L0)
Chain of UniProt Q9Y5L0 (Q9Y5L0 whole entry, looked up): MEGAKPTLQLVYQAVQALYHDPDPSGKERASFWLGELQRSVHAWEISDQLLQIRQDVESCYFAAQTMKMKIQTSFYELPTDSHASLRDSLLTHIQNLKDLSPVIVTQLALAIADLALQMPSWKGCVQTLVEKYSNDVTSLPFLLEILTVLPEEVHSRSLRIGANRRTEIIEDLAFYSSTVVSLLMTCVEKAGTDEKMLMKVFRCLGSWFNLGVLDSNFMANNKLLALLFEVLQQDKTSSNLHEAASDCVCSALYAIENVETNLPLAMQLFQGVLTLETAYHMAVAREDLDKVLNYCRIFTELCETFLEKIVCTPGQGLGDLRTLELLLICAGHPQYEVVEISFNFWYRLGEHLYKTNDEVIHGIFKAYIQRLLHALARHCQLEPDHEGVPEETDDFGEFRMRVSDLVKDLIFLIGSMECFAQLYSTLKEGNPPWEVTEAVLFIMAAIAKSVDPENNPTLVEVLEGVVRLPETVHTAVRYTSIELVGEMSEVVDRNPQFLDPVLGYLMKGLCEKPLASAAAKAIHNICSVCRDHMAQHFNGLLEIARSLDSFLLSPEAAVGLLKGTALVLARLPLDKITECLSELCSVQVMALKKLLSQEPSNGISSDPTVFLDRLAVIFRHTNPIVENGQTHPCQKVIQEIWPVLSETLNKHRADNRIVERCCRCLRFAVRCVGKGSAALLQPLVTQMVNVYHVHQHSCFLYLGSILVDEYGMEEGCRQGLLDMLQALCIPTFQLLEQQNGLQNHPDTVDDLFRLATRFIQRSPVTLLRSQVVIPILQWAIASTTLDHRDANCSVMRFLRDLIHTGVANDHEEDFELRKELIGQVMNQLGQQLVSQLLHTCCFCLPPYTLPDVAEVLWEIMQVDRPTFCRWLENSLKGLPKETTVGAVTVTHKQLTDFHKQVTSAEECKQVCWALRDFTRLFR
inactive: [1] -0.028 | crizotinib -0.151 | [2] 0.025 | [3] -0.124 | duvelisib -0.008 | gandotinib -0.143 | tozasertib 0.087 | [4] 0.046 | doramapimod -0.046 | ispinesib 0.008

USP48 (UniProt Q86UV5)
inactive: [1] 0.015

WBP4 (UniProt O75554)
Chain of UniProt O75554 (O75554 whole entry, looked up): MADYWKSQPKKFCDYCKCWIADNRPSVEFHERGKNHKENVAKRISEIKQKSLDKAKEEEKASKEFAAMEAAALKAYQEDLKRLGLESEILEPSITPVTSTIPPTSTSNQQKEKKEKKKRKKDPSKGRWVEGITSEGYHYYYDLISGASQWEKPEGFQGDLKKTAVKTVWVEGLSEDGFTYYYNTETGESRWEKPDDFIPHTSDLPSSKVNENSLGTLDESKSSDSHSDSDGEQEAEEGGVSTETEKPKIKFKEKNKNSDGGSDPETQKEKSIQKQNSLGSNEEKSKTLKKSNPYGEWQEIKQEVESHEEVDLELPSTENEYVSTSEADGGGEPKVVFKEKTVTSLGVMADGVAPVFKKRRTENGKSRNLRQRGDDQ
inactive: [1] -0.032 | crizotinib 0.059 | [2] 0.004 | [3] -0.015 | duvelisib 0.011 | gandotinib -0.022 | tozasertib -0.016 | [4] 0.01 | doramapimod 0.018 | ispinesib -0.044

UBAP2L isoform 1 (UniProt Q14157)
Chain of UniProt Q14157 (Q14157 whole entry, looked up): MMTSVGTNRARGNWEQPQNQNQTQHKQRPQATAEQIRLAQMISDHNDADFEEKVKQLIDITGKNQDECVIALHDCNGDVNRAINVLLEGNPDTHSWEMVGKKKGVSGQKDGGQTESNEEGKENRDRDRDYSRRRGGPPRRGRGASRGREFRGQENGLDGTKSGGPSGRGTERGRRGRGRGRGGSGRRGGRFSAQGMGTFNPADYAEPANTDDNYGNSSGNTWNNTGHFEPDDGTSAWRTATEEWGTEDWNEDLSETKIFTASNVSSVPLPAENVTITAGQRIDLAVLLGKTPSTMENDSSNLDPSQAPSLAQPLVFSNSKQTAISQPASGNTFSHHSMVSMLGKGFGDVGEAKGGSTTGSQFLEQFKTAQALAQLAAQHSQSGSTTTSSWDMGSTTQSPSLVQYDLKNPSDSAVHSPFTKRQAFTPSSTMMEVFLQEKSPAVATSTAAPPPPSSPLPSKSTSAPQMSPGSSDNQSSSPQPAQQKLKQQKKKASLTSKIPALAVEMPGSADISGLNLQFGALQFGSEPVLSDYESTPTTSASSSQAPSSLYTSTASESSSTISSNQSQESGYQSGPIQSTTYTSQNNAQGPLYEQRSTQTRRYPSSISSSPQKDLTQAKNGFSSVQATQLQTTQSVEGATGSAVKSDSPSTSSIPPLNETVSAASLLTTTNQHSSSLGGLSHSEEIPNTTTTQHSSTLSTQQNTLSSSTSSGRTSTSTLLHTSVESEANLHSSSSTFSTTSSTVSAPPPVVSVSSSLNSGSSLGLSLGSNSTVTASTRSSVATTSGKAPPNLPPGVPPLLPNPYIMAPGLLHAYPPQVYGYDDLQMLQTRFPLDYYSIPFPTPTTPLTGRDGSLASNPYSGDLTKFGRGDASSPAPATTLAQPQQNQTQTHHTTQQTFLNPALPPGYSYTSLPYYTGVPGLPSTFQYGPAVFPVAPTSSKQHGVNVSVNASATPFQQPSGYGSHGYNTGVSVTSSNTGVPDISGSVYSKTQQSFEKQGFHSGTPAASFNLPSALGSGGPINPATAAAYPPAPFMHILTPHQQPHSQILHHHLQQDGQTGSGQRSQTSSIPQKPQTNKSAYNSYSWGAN
inactive: [1] -0.034 | crizotinib 0.077 | [2] 0.009 | [3] -0.008 | duvelisib 0.022 | gandotinib -0.007 | tozasertib -0.062 | [4] -0.056 | doramapimod 0.034 | ispinesib -0.026

TMEM9 (UniProt Q9P0T7)
Chain of UniProt Q9P0T7 (Q9P0T7 whole entry, looked up): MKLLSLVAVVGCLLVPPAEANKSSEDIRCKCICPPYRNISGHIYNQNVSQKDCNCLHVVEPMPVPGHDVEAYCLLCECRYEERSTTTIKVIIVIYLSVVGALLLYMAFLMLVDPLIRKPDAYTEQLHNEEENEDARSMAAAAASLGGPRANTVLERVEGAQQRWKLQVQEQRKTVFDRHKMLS
inactive: [1] -0.026 | crizotinib -0.026 | [2] 0.029 | [3] -0.197 | duvelisib -0.012 | gandotinib -0.026 | tozasertib -0.049 | [4] 0.014 | doramapimod 0.048 | ispinesib -0.093

UBR2 (UniProt Q8IWV8)
inactive: [1] 0 | crizotinib -0.027 | [2] -0.063 | [3] 0.166 | duvelisib 0.008 | gandotinib 0 | tozasertib -0.03 | [4] 0.135 | doramapimod 0.073 | ispinesib -0.141

VPS52 (UniProt Q8N1B4)
inactive: [1] -0.001 | crizotinib -0.102 | [2] -0.031 | [3] 0.058 | duvelisib 0.033 | gandotinib -0.122 | tozasertib 0.022 | [4] -0.013 | doramapimod 0.008 | ispinesib -0.068

UTP3 (UniProt Q9NQZ2)
Chain of UniProt Q9NQZ2 (Q9NQZ2 whole entry, looked up): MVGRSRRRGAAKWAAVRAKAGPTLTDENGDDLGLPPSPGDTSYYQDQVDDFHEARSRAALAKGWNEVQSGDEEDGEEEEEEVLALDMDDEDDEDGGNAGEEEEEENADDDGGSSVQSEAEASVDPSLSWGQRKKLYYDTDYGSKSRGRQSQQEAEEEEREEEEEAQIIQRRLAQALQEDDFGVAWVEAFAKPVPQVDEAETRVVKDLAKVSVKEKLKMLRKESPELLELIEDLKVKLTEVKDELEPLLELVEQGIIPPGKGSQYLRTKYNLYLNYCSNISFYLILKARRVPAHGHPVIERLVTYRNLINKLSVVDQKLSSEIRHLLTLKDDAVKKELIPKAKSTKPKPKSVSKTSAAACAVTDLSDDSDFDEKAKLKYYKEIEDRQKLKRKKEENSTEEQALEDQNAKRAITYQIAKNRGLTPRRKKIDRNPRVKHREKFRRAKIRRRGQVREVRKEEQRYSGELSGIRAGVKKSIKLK
inactive: [1] 0.015 | crizotinib 0.061 | [2] -0.494 | [3] 0.363 | duvelisib -0.133 | gandotinib 0.17 | tozasertib 0.017 | [4] -0.04 | doramapimod 0.099 | ispinesib -0.144

TOP2A isoform 4 (UniProt P11388)
inactive: [1] -0.071 | crizotinib -0.157 | [2] -0.337 | [3] 0.559 | duvelisib -0.185 | gandotinib 0.158 | tozasertib -0.025 | [4] 0.015 | doramapimod 0.362 | ispinesib -0.376

TUBA4A (UniProt P68366)
inactive: [1] 0.004 | crizotinib -0.11 | [2] 0.099 | [3] -0.054 | duvelisib 0.329 | gandotinib 0.014 | tozasertib -0.068 | [4] 0.208 | doramapimod 0.008 | ispinesib 0.009

TMEM161B (UniProt Q8NDZ6)
inactive: [1] 0.026 | crizotinib -0.096 | [2] 0.004 | [3] 0.002 | duvelisib 0.128 | gandotinib -0.156 | tozasertib 0.063 | [4] 0.11 | doramapimod -0.024 | ispinesib -0.055

TPR (UniProt P12270)
inactive: [1] -0.03 | [2] 0.013 | [3] -0.083 | duvelisib 0.017 | gandotinib 0.008 | [4] -0.027 | doramapimod 0.037 | ispinesib 0.223
active: crizotinib 0.297 | tozasertib 0.349

UTP14A (UniProt Q9BVJ6)
inactive: [1] -0.059 | crizotinib -0.035 | [2] -0.382 | [3] 0.274 | duvelisib -0.128 | gandotinib 0.151 | tozasertib 0.05 | [4] 0.065 | doramapimod 0.172 | ispinesib -0.171

UCHL5 (UniProt Q9Y5K5)
inactive: [1] 0.023 | crizotinib -0.066 | [2] 0 | [3] -0.005 | duvelisib -0.006 | gandotinib -0.116 | tozasertib 0.036 | [4] 0.064 | doramapimod -0.015 | ispinesib -0.056

USP48 isoform 8 (UniProt Q86UV5)
inactive: [1] 0.03 | crizotinib -0.036 | [2] 0.066 | [3] -0.133 | duvelisib 0.088 | gandotinib -0.197 | tozasertib 0.334 | [4] 0.212 | doramapimod -0.1 | ispinesib -0.07

XPO5 (UniProt Q9HAV4)
Chain of UniProt Q9HAV4 (Q9HAV4 whole entry, looked up): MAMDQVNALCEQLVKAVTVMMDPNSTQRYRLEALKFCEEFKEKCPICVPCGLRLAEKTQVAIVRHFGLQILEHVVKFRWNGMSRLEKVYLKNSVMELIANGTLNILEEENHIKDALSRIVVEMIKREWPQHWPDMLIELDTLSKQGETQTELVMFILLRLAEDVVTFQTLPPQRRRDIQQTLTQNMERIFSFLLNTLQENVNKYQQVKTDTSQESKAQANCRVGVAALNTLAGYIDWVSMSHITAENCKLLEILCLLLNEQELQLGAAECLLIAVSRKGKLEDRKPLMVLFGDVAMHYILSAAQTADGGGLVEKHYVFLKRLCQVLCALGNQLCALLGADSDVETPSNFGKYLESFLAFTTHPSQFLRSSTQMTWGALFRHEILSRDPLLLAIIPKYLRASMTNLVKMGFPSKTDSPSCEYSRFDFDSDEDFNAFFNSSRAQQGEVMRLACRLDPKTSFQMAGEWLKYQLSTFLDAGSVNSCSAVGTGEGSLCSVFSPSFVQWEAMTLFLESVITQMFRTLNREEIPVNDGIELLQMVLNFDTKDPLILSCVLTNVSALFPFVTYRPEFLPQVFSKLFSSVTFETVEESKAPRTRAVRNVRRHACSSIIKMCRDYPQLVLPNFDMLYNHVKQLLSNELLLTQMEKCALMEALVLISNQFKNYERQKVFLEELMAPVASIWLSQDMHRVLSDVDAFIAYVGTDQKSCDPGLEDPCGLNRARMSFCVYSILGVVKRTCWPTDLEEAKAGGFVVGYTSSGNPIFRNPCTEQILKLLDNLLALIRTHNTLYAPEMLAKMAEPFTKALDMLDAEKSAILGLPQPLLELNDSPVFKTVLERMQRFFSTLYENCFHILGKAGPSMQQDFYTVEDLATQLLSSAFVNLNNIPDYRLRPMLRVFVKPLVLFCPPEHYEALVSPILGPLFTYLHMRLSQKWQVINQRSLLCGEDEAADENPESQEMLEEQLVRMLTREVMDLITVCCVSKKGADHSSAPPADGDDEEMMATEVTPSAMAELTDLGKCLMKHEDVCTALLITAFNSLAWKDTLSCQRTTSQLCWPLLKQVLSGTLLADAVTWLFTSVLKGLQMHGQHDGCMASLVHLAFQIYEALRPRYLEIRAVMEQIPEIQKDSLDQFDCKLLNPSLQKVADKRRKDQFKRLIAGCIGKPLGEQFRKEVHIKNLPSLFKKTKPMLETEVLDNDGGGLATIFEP
inactive: [1] -0.008 | crizotinib -0.052 | [2] 0.021 | [3] -0.026 | duvelisib 0.007 | gandotinib -0.192 | tozasertib 0.03 | [4] 0.064 | doramapimod -0.043 | ispinesib -0.079

UBE2Q1 (UniProt Q7Z7E8)
inactive: [1] 0 | crizotinib -0.061 | [2] 0.092 | [3] 0.004 | duvelisib 0.003 | gandotinib -0.196 | tozasertib 0.036 | [4] 0.07 | doramapimod 0.029 | ispinesib -0.001

UBE2S (UniProt Q16763)
inactive: [1] 0.014 | crizotinib 0.079 | [2] 0.003 | [3] -0.067 | duvelisib 0.042 | gandotinib -0.015 | tozasertib 0.025 | [4] 0.002 | doramapimod 0.024 | ispinesib 0.1

WARS2 (UniProt Q9UGM6)
inactive: [1] -0.062 | crizotinib 0.09 | [2] 0.065 | [3] 0.027 | duvelisib 0.079 | gandotinib 0.006 | tozasertib -0.001 | [4] 0.04 | doramapimod 0.017 | ispinesib -0.085

U2AF2 (UniProt P26368)
Chain of UniProt P26368 (P26368 whole entry, looked up): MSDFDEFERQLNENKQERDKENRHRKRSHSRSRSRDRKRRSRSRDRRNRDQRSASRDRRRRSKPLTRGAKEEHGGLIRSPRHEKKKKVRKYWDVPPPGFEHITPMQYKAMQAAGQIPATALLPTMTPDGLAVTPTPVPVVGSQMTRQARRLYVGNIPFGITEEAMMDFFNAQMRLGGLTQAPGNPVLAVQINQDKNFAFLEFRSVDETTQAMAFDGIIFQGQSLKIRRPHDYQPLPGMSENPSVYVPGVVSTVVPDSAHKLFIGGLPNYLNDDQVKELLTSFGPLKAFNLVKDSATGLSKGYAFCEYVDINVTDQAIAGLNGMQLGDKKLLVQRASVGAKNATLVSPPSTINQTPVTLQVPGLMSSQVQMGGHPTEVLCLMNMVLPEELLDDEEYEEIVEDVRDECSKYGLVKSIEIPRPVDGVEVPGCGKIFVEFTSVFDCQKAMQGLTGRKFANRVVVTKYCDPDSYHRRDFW
inactive: [1] 0.036 | crizotinib -0.101 | [2] 0.057 | [3] -0.101 | duvelisib -0.029 | gandotinib 0.036 | tozasertib 0.008 | [4] 0.063 | doramapimod -0.006 | ispinesib 0.014

WASHC5 (UniProt Q12768)
inactive: [1] -0.023 | crizotinib -0.133 | [2] -0.068 | [3] 0.053 | duvelisib -0.034 | gandotinib -0.002 | tozasertib -0.02 | [4] 0.032 | doramapimod 0.073 | ispinesib -0.093

TNPO1 (UniProt Q92973)
inactive: [1] -0.008 | crizotinib -0.034 | [2] 0.058 | [3] -0.116 | duvelisib 0.002 | gandotinib -0.128 | tozasertib 0.052 | [4] 0.011 | doramapimod -0.034 | ispinesib -0.113

TMEM120A (UniProt Q9BXJ8)
inactive: [1] -0.137 | crizotinib 0.096 | [2] 0.175 | [3] -0.11 | duvelisib -0.009 | gandotinib -0.125 | tozasertib -0.01 | [4] -0.055 | doramapimod -0.077 | ispinesib 0.033

TMEM177 (UniProt Q53S58)
active: ispinesib -0.304
inactive: [1] 0.005 | crizotinib 0.033 | [2] 0.065 | [3] 0.011 | duvelisib 0.039 | gandotinib 0.025 | tozasertib 0.087 | [4] 0.053 | doramapimod -0.062

TTC38 (UniProt Q5R3I4)
active: doramapimod 0.73
inactive: [1] -0.055 | crizotinib -0.085 | [2] -0.085 | [3] -0.073 | duvelisib -0.027 | gandotinib -0.031 | tozasertib 0 | [4] 0.063 | ispinesib 0.06

WDR37 isoform 2 (UniProt Q9Y2I8)
inactive: [1] 0.026 | crizotinib 0 | [2] 0.041 | [3] 0.11 | duvelisib -0.113 | gandotinib 0.069 | tozasertib 0.055 | [4] 0.15 | doramapimod 0.02 | ispinesib 0.055

XRCC5 (UniProt P13010)
inactive: [1] 0.037 | crizotinib -0.086 | [2] 0.047 | [3] 0.077 | duvelisib -0.017 | gandotinib -0.001 | tozasertib 0.177 | [4] 0.179 | doramapimod 0.064 | ispinesib -0.16
